# High-throughput results as filed in PubChem.
# A selection: hits, their analogues and other compounds. The true share with any hit is near 7.4%.
# NPC1 promoter act – qHTS Assay for NPC1 Promoter Activators | Huh7 NPC1 promoter luciferase reporter, 24 h | Potency, µM (top dose mostly 9.22 µM), inactives show top-dose activation, hits mostly activators | AID 485313, 2010 | 2.4% of 320,000 active; note: % of control where 0% means no effect; nearly all actives have a fitted effect of over 60% in size
#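 Quantitative HTS used a cell-based reporter: Huh7 cells stably bearing the NPC1 promoter upstream of luciferase were treated with compounds for 24 h, and promoter activation was read as luminescence.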
# Rab9 promoter act – qHTS Assay for Rab9 Promoter Activators | Huh7 Rab9 promoter-luciferase reporter, luminescence, 24 h | Potency, µM (titrated, usually from 9.22 µM), for inactives: at the highest dose activation, negative = inhibition, most hits filed as activators | 2.8% of 320,000 active | AID 485297, 2010; note: % of control where 0% means no effect; nearly all actives have a fitted effect of over 60% in size
#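 Rab9 promoter-driven luciferase in stably transfected Huh7 cells; 1500 cells/well rested 2 h, exposed to compound in DMSO for 24 h at 37 °C, 5% CO2. Luminescence read 10 min after adding luciferase reagent at ambient temperature.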
# FLuc counter – qHTS profiling assay for firefly luciferase inhibitor/activator using purifed enzyme and Km concentrations of substrates (counterscreen for miR-21 project); purified FLuc, Km substrates, luminescence inhibition; Potency, µM (doses to about 57.5 µM), without a hit: at the top dose activity change, negative = inhibition, most hits filed as inhibitors; 6.9% of 360,000 active;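 note: plate controls were vehicle for no effect and reference inhibitor for full effect; nearly all actives have a fitted effect of over 55% in size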
# Target sequence (P08659 whole entry, looked up): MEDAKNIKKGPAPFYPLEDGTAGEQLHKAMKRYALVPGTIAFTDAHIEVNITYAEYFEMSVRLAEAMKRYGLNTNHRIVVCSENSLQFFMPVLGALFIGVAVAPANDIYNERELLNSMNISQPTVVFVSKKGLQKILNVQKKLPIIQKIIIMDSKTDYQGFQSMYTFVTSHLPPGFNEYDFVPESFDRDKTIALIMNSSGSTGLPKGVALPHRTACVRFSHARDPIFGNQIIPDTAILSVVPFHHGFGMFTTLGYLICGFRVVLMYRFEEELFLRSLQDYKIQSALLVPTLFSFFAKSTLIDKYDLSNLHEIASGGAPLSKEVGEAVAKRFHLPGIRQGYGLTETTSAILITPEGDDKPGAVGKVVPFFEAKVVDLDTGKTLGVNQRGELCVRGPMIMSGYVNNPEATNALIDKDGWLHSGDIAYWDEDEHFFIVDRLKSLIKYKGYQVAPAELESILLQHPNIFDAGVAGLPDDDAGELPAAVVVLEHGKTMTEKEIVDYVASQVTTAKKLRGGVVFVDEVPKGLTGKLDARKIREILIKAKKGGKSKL
#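 Biochemical qHTS of compounds, final roughly 60 µM downward over six points, against 10 nM purified firefly luciferase using Km concentrations of substrates (10 uM D-luciferin, 10 uM ATP) in Tris acetate pH 7.5 buffer; luminescence output.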
# SMN2 splice enh – qHTS Assay for Enhancers of SMN2 Splice Variant Expression; AID 1458, 2008; 2.8% of 210,000 active; HEK293 SMN2-luciferase splicing reporter, luminescence, 30-36 h; Potency, µM (highest dose often 46.1 µM), for inactives: top-dose activity change, positive = activation, actives largely listed as activators; note: % of control where 0% means no effect; nearly all actives have a fitted effect of over 55% in size
#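 HEK293 cells carry an SMN2 minigene-luciferase reporter in which exon 7 inclusion puts luciferase in frame. Cells were seeded at 2000 cells/well, attached for 10-12 hours, then exposed to compounds for 30-36 hours at 37C before ONE-Glo luminescence.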
# ELG1 genotoxic – qHTS screen for small molecules that induce genotoxicity in human embryonic kidney (HEK293T) cells expressing luciferase-tagged ELG1; HEK293T ELG1-luciferase reporter, luminescence, 16 h; Potency, µM (highest dose often 46 µM), without a hit: at the top dose activity change, positive = activation, actives largely listed as activators; 1.3% of 330,000 active; note: % of control where 0% means no effect; nearly all actives have a fitted effect of over 60% in size
#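 Reporter readout depends on ELG1 protein level, which increases with genetic stress. After 16 hr compound exposure at 37 °C, luciferase activity was quantified using ONE-Glo.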
# * marks the source's active call; other numbers are inactive results; ? = inconclusive; / = no result given; [ ] = another dose, or the depositor's remark. Calls come from the whole dose curve; as a rule, active = well fitted curve in the direction sought with a large enough effect; inconclusive = small, poorly fitted or top-dose-only effect, or another doubt; inactive = no such curve, though single readings can be large; an effect the other way counts as inactive or inconclusive. Potency is the fitted concentration of half-maximal effect.
SMILES,NPC1 promoter act,Rab9 promoter act,FLuc counter,SMN2 splice enh,ELG1 genotoxic
CCCOc1cccc(C(=O)Nc2cc(-c3ccccc3)no2)c1,/,/,6.01µM*,14.1µM*,/
CCOCCCN(C)C1CCN(C(=O)c2oc3ccccc3c2NC(=O)Cc2ccc(F)cc2)CC1,-0.9%,-4.3%,-1.8%,/,-1.0%
Nc1ccc(NC(=O)c2cccs2)cc1,9.3%,23.4%,-16.7%,/,8.8%
O=C(CCC1CCCN(C(=O)c2ccccc2Cl)C1)N1CCN(c2ccccn2)CC1 (stereo not drawn),-3.1%,-2.0%,5.2%,/,-8.9%
Cc1cc(C)c(NC(=O)c2cc3c(=O)n4ccccc4nc3n2C)c(C)c1,/,/,-2.8%,/,/
COc1ccc(-c2nn3c(=O)cc(CN4CCN(C(=O)c5ccc(C(C)(C)C)cc5)CC4)nc3s2)cc1,/,/,-16.6%,/,/
COCn1c(-c2ccc(OC)c(OC)c2)nc2ccccc21,?,3.55µM*,10.7µM*,20.2%,?
Cc1ccc(C(=O)/C=C/Nc2cccc(O)c2)cc1,27.9%,?,0.379µM*,25.1µM*,4.11µM*
Cc1cc(C2=NNC(=Nc3ccccc3)SC2)c(C)n1C,3.16µM*,1.41µM*,10.7µM*,?,?
NNC(=O)/C=C/c1ccc(Cl)cc1Cl,1.7%,18.4%,?,4.5%,-1.9%
COc1ccc(/C=C/C(=O)Nc2ccc(C)c(S(=O)(=O)N3CCOCC3)c2)cc1,/,/,/,/,-10.5%
C=CCSC1=N/C(=C\c2ccc(C(=O)O)cc2)C(=O)S1,0.4%,0.0%,10.7µM*,16.9%,1.3%
COc1ccc(C(=O)Nc2cnccn2)cc1[N+](=O)[O-],-2.7%,11.4%,1.4%,/,-5.0%
Cc1cccc(Nc2nc(N)nc(-c3oc4ccccc4c3C)n2)c1,17.6%,?,?,/,?
O=C(COC(=O)c1ccccn1)NC12CC3CC(CC(C3)C1)C2,0.4%,-6.4%,21.3µM*,13.5%,-3.4%
CCOC(=O)c1sc(NC(=O)c2sccc2C)cc1C,0.631µM*,0.562µM*,1.69µM*,6.31µM*,2.59µM*
O=c1cc(-c2ccc(C3CCCCC3)cc2)[nH][nH]1,3.8%,1.1%,10.7µM*,8.9%,16.6%
Cc1cc(C2=NNC(=NC3CC3)SC2)c(C)n1-c1ccccc1F,-23.7%,-36.8%,0.213µM*,-92.9%,-11.0%
O=C(N/N=C/c1ccsc1)c1ccc2c(c1)OCO2,3.55µM*,2.82µM*,3.38µM*,/,?
c1ccc2nc(-c3nc4ccccc4o3)ccc2c1,?,3.16µM*,0.239µM*,/,?
CCOC(=O)c1cnn(-c2nc(C)cc(C)n2)c1N,4.8%,5.3%,?,-3.5%,10.6%
COc1ccc(/C=N/Nc2nc(-c3ccc(C)cc3)c(NC(C)=O)s2)cc1OC,-2.0%,-2.8%,3.01µM*,/,?
CCOC(=O)c1cnn(-c2ccc(C(=O)Nc3ccc(C(C)=O)cc3)cc2)c1N,/,/,-2.2%,/,/
CC1CCn2c(nc3cc(C(=O)NCCc4ccccc4)ccc32)C1 (stereo not drawn),/,/,9.53µM*,/,/
O=C(CSc1nnc2n1CCCCC2)Nc1ccc(N2CCOCC2)cc1,0.9%,-1.8%,16.9µM*,/,2.1%
Cc1ccc(O)c(C=Nc2cc(C)ccc2O)c1,-0.4%,0.3%,-6.8%,16.7%,-0.1%
CC(C)Cc1cc(C(=O)NCc2cccs2)no1,?,?,15.1µM*,12.6µM*,16.4µM*
COc1ccc(C(=O)N/C(=C/c2cccs2)c2nc3ccccc3[nH]2)cc1OC,-1.7%,-2.2%,?,-26.5%,3.5%
Cc1ccc(N2C(=O)CS(=O)(=O)C23C(=O)N(Cc2ccc(Cl)cc2)c2ccccc23)cc1C (stereo not drawn),/,/,5.1%,/,/
NCC1OC(O[C@H]2[C@H](O)[C@@H](OC3C(O)C(N)CC(N)C3OC3OC(CO)C(O)C(O)C3N)O[C@@H]2CO)C(N)C(O)C1O (stereo partly drawn),-6.2%[46.1 µM],-15.7%[46.1 µM],/,/,/
